The source of these data is PubChem BioAssay (Tox21).

Records with an inconclusive call do not appear. Some structures have more than one record in an assay (separate samples or runs), and their calls can disagree. Activity calls are given as the source filed them. Unless noted, calls follow the shape of the full dose curve.

Test [1] can be described thus: Nuclear factor erythroid 2-related factor 2/antioxidant responsive element (Nrf2/ARE) small molecule agonists: qHTS cell viability counter screen in human keratinocytes (AID 1919968; active = well fitted curve in the direction sought with a large enough effect in the repeat runs; an effect the other way counts as inactive or inconclusive; also: nearly all actives have a fitted effect of over 55% in size). Summed up: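 Stably transfected HaCaT (KeratinoSens), 1,500/well. Test agents in DMSO were applied for 23 h, 37 C/5% CO2. CellTiter-Fluor was incubated 1 h before the fluorescence read.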
For orientation: qHTS replaces the single test concentration by a dilution series.

Test [2] is described as follows: Nuclear factor erythroid 2-related factor 2/antioxidant responsive element (Nrf2/ARE) small molecule agonists: luciferase reporter gene qHTS assay in human keratinocytes (AID 1919969). Also: nearly all actives have a fitted effect of over 35% in size. Also: potency is read from the fitted curve at half-maximal effect. For orientation: A reporter such as luciferase makes a cellular process visible.
Test [3] concerns the target Gonadotropin-releasing hormone receptor (Homo sapiens) (UniProt P30968). The test can be described thus: Human gonadotropin-releasing hormone receptor (GnRHR) small molecule agonists, calcium flux assay in GnRHR-HEK293 cells (AID 1920063). Also: nearly all actives have a fitted effect of over 35% in size. Summed up:
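Stable human GnRHR HEK293 line. 18 h plating, then calcium dye for 1 h at 37 C. Agonist-mode compound addition from DMSO stocks; fluorescence monitored 3 min.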
(In general: Calcium flux is commonly read through the fluorescence of an indicator in the cells.)

The target in test [4] is KiSS-1 receptor (Homo sapiens) (UniProt Q969F8). The test can be described thus: Human kisspeptin (KISS1R) small molecule agonists, calcium flux assay in KISS1R-HEK293 cells (AID 1920064; active = well fitted curve in the direction sought with a large enough effect in the repeat runs; an effect the other way counts as inactive or inconclusive). Put shortly: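 After overnight (18 h) culture at 37 C/5% CO2, human KISS1R-HEK293 cells received calcium dye for 1 h, then test compound; emission at 540 nm (excitation 480 nm) was tracked for 3 min.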
KiSS-1 receptor (Homo sapiens), sequence (Q969F8 whole entry, looked up): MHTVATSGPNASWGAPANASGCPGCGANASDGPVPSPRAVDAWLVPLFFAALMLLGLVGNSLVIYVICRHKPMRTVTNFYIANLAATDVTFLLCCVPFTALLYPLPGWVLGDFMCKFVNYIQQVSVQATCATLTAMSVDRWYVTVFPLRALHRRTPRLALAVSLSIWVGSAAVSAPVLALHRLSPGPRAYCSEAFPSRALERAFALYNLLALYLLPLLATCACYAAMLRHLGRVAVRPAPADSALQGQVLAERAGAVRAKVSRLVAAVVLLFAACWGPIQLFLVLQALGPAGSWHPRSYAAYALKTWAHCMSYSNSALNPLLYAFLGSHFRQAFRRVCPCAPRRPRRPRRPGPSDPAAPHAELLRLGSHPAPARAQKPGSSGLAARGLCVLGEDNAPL

Test [5] is described as follows: G protein-coupled receptor (GPCR) small molecule agonists, calcium flux assay: HEK293 wild type cell line counter screen (AID 1920065). Summed up: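 Following 18 h incubation at 37 C/5% CO2, plates got calcium dye for 1 h; compounds, ATP or DMSO were then pinned in and fluorescence followed kinetically (480/540 nm).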
A short description of test [6]: p53 small molecule agonists, cell-based qHTS assay with human liver microsomes (AID 1963577).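 Also: p53 response element beta-lactamase reporter cells with liver microsomes plus NADPH.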 Summed up: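 With metabolic activation: human liver microsomes (0.5 mg/mL final) plus NADPH (0.5 mg/mL final) added alongside compounds to p53RE-bla cells; 16 h 37 C exposure; beta-lactamase read by LiveBLAzer fluorescence.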
Test [7] is described as follows: p53 small molecule agonists, cell-based qHTS assay with human liver microsomes: qHTS cell viability counter screen (AID 1963579). Also: nearly all actives have a fitted effect of over 45% in size. Put shortly:
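Metabolic activation used human liver microsomes and NADPH, both 0.5 mg/mL final, over 16 hours at 37 C on p53RE-bla cells (4,000/well). Cytotoxicity measured by CellTiter-Glo luminescence, 30 min at room temperature.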

Test [8] in a line: p53 small molecule agonists, cell-based qHTS assay with rat liver microsomes: qHTS cell viability counter screen (AID 1963580). Also: nearly all actives have a fitted effect of over 45% in size. Summed up:
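After the beta-lactamase ratio was read, CellTiter-Glo was added to the same wells and luminescence measured at 30 min; cells had been treated 16 h at 37 C with compounds, rat liver microsomes and NADPH (0.5 mg/mL final each).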

Test [9] is described as follows: p53 small molecule agonists, cell-based qHTS assay: qHTS cell viability counter screen (AID 1963581). Also: nearly all actives have a fitted effect of over 45% in size. Summed up:
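qHTS counter screen: 16 h compound exposure at 37 C of p53RE-bla HCT-116 cells (4,000 per well, seeded 5 h prior), cell viability by ATP luminescence.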

A short description of test [10]: p53 small molecule agonists, cell-based qHTS assay (AID 1963582; active = well fitted activation curve with a large enough effect in the signal ratio in the repeat runs, not every such curve was filed as active; the % refers to the signal ratio). Put shortly:
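Measured: fluorescence from cleaved LiveBLAzer substrate. System: p53RE-bla cells, 16 h compound treatment at 37 C, 2 h substrate step at room temperature.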

For test [11], the target named is 5-hydroxytryptamine receptor 2A (Homo sapiens) (UniProt P28223). The test can be described thus: 5-hydroxytryptamine receptor 2A (HTR2A) small molecule antagonists, cell-based qHTS assay (AID 1963586). Also: nearly all actives have a fitted effect of over 45% in size. Put shortly: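 CHO cells stably expressing human HTR2A were plated for 18 h at 37 C, then loaded with calcium dye for 1 h. Compounds were preincubated 5 min at room temperature before DOI (4 nM solution) was added. Kinetic fluorescence was read for 3 min.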
5-hydroxytryptamine receptor 2A (Homo sapiens), sequence (P28223 whole entry, looked up): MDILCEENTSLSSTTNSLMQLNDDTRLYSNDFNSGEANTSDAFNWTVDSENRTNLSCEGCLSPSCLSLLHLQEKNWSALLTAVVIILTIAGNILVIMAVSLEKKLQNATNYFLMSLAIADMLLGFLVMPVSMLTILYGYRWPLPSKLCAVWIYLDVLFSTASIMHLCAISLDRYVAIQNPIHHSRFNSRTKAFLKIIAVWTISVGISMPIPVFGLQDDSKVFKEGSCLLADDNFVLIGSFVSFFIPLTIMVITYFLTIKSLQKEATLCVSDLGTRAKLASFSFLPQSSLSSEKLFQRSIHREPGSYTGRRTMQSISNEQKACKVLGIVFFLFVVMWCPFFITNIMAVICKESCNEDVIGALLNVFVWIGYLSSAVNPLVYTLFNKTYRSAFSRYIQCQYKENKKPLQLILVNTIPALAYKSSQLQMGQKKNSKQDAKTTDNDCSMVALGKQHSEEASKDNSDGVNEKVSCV

Test [12] shares this target. The test can be described thus: 5-hydroxytryptamine receptor 2A (HTR2A) small molecule agonists, cell-based qHTS assay (AID 1963587). Also: nearly all actives have a fitted effect of over 30% in size. Put shortly: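 CHO cells stably expressing human HTR2A, plated 18 h, loaded with calcium dye 1 h at 37 C. Agonist mode: compounds added and intracellular calcium fluorescence recorded kinetically for 2 min at 1 sec intervals.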
For test [13], the target named is Muscarinic acetylcholine receptor M1 (Homo sapiens) (UniProt P11229). In words: Cholinergic receptor muscarinic 1 (CHRM1) small molecule antagonists, cell-based qHTS assay (AID 1963588). Also: nearly all actives have a fitted effect of over 40% in size. Put shortly:
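Compounds were tested at 15 concentrations in three independent runs. Dye-loaded CHRM1-CHO cells were exposed 5 min at room temperature before stimulation by acetylcholine added at 50nM. Intracellular calcium was read kinetically on FDSS for 3 min.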

The target is the same in test [14]. In words: Cholinergic receptor muscarinic 1 (CHRM1) small molecule agonists, cell-based qHTS assay (AID 1963589). Also: nearly all actives have a fitted effect of over 35% in size. Put shortly:
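Kinetic fluorescence (1 s intervals) of calcium-sensitive dye in human M1 CHO cells after compound addition; cells pre-incubated 18 h at 37 C/5% CO2 and dye-loaded 1 h.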

Test [15] in a line: cAMP Responsive Elements (CRE) small molecule agonists, cell-based qHTS assay (AID 1963590). Summed up:
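Test agents in DMSO were incubated 3 h at 37 C/5% CO2 with CRE-bla HEK 293T cells seeded 18 h earlier; LiveBLAzer B/G FRET substrate was added and read after 2 h at room temperature.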

Test [16] can be described thus: cAMP Responsive Elements (CRE) small molecule antagonists, cell-based qHTS assay (AID 1963591; active = well fitted inhibition curve with a large enough effect in the signal ratio in the repeat runs, not every such curve was filed as active; the % refers to the signal ratio). Put shortly:
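Reporter line CRE-bla HEK 293T in dialyzed-FBS DMEM; cells preincubated 18 h, treated 3 h with compound plus NKH477 (0.25 uM final); LiveBLAzer FRET, 2 h RT.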

The target of test [17] is Beta-2 adrenergic receptor (Homo sapiens) (UniProt P07550). In words: Adrenergic beta2 receptor (ADRB2) small molecule antagonists, cell-based qHTS assay (AID 1963592). Also: series mostly up to about 92 µM; nearly all actives have a fitted effect of over 50% in size. Summed up: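 Assay format: CHO-ADRB2 cells, 18-20hr seeding at 37C/5% CO2, then compound plus 1nM isoproterenol agonist mix for 0.5hr RT. Homogeneous time-resolved fluorescence cAMP detection after 1hr, expressed as 665/615 nm ratio.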
Beta-2 adrenergic receptor (Homo sapiens), sequence (P07550 whole entry, looked up): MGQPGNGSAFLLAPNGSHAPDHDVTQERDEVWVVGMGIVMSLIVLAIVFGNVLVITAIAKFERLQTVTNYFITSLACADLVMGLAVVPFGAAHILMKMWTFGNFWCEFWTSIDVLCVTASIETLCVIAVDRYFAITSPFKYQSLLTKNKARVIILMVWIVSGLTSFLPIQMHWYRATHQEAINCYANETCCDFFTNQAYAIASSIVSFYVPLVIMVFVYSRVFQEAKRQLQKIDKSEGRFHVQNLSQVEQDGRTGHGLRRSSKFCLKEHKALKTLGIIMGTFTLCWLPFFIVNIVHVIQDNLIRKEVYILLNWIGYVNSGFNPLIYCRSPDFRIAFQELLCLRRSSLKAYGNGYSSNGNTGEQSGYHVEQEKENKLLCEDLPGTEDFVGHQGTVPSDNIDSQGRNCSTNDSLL

Test [18] has the same target. In words: Adrenergic beta2 receptor (ADRB2) small molecule agonists, cell-based qHTS assay (AID 1963593).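 Also: CHO cells stably overexpressing human ADRB2.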 Put shortly:
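CHO cells stably over-expressing ADRB2 were plated overnight at 37C, then dosed with compounds plus a stimulation mix containing 100uM IBMX and 25uM Ro-20-1724 for 0.5hr at room temperature. cAMP was measured by HTRF competition, 1hr.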

The target in test [19] is D(2) dopamine receptor (Homo sapiens) (UniProt P14416). The test can be described thus: Dopamine D2 receptor (DRD2) small molecule agonists, cell-based qHTS assay (AID 1963594). Also: nearly all actives have a fitted effect of over 35% in size. Put shortly:
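HEK293 cells stably expressing human DRD2, pre-treated with PDE inhibitor Ro20-1724 (0.1 mM final) and compound 10 min at room temperature, then stimulated with NKH477 (200nM […]) for 30 min. cAMP read by HTRF (665/620 nm).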

The target is the same in test [20]. In words: Dopamine D2 receptor (DRD2) small molecule antagonists, cell-based qHTS assay (AID 1963595; active = well fitted inhibition curve with a large enough effect in the signal ratio in the repeat runs, with a control signal flat; the % refers to the signal ratio). Summed up: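 DRD2-HEK293; 0.1 mM Ro20-1724; cpd 10 min RT; NKH477 200 nM + quinpirole 12 nM, 30 min RT; HTRF cAMP (cAMP-d2/anti-cAMP cryptate), 665/620 nm ratio after 1 h.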

Gonadotropin-releasing hormone receptor (Homo sapiens), sequence (P30968 whole entry, looked up): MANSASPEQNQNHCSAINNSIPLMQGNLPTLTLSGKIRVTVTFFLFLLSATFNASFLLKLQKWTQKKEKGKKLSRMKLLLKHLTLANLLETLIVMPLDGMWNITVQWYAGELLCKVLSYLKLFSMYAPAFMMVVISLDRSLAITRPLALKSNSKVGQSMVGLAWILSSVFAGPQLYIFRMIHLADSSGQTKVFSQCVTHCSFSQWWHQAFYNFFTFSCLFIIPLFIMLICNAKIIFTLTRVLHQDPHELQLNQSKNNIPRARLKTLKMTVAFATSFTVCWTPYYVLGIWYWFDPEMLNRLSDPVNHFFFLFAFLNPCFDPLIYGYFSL
Muscarinic acetylcholine receptor M1 (Homo sapiens), sequence (P11229 whole entry, looked up): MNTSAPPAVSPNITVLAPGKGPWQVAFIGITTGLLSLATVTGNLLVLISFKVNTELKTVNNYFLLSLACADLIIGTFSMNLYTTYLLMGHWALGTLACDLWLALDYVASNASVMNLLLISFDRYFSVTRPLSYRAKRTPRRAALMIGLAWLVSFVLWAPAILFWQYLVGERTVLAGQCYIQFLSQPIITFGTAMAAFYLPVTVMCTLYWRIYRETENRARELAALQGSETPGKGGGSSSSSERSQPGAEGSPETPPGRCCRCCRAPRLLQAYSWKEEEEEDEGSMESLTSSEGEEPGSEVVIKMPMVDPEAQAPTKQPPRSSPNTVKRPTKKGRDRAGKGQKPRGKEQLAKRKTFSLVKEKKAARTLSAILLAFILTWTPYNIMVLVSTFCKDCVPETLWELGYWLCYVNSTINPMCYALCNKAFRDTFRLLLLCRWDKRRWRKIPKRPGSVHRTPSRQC
D(2) dopamine receptor (Homo sapiens), sequence (P14416 whole entry, looked up): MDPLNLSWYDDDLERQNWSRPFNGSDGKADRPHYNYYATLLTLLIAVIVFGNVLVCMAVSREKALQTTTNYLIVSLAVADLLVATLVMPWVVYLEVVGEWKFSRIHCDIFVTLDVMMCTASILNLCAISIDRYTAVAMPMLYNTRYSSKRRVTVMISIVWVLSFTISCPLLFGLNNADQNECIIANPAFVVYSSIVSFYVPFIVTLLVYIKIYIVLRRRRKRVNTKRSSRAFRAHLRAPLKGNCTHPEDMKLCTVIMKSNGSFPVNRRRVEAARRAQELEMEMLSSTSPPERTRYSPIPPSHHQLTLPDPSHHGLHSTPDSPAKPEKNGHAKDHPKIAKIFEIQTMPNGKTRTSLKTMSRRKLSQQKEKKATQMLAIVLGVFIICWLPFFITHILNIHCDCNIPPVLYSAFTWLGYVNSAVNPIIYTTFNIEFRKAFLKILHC

`COC(=O)CCC(=O)OC`: the Potency entry in test [1], in test [2], in test [3], in test [4], in test [5] and in [6] was “inactive” each time. The Potency result in test [7], in test [8], in [9], in test [10], in [11] and in [12] was “inactive” in each case. Further, the Potency entry in [13], in test [14], in test [15], in [16], in [17] and in test [18] was “inactive” each time. Further, the Potency entry in test [19] and in test [20] was “inactive” each time.
With `Cc1ccncc1`, the Potency entry in [1], in test [2], in [3], in test [4], in [5] and in test [6] was “inactive” throughout. Moreover, the Potency result in [7], in test [8], in test [9], in test [10], in [11] and in test [12] was “inactive” in each case. Further, the Potency result in test [13], in [14], in test [16], in test [17], in [19] and in test [20] was “inactive” each time.
In the case of `C=C(C)CC(C)(C)C`, the Potency entry in test [1], in test [2], in [3], in test [4], in test [5] and in test [6] was “inactive” in each case. Further, the Potency result in test [7], in test [8], in [9], in [10], in test [11] and in [12] was “inactive” each time. Further, the Potency entry in test [13], in test [14], in [15], in test [16], in test [18] and in test [19] was “inactive” throughout. Moreover, the Potency result in [20] is “inactive”.
`Cc1cc(=O)[nH]c(C(C)C)n1`: the Potency result in test [1], in test [2], in [3], in [4], in [5] and in test [6] was “inactive” in each case. For the same compound, the Potency entry in test [7], in test [8], in [9], in [10], in [11] and in test [12] was “inactive” throughout. Besides, the Potency result in test [13], in test [14], in test [15], in test [16], in test [17] and in test [19] was “inactive” each time. For the same compound, in test [20], the Potency entry was “inactive”.
Consider `CCCCCCCCCCCCCCCO`, for which the Potency entry in test [1], in [3], in test [4], in test [5], in test [6] and in test [7] was “inactive” throughout. Also, the Potency entry in test [8], in [9], in test [10], in [11], in test [12] and in [13] was “inactive” in each case. Also, the Potency entry in [14], in [15], in test [16], in test [17] and in [20] was “inactive” each time. Also, in test [2], the Potency was 54.9 µM (active) and inactive.
Consider `O=c1[nH]c(=O)n([C@H]2C[C@H](O)[C@@H](CO)O2)cc1Br`, for which the Potency result in test [1], in test [2], in [3], in test [4], in [5] and in [6] was “inactive” throughout. For the same compound, the Potency entry in test [7], in test [8], in test [10], in [11], in [12] and in [13] was “inactive” throughout. The Potency result in [14], in [16], in test [17], in [18], in test [19] and in test [20] was “inactive” each time.
As for `Oc1c(Cl)cc(Cl)c(Cl)c1Cl`, the Potency entry in test [1], in [2], in [3], in test [4], in [5] and in [6] was “inactive” each time. Also, the Potency entry in test [7], in test [8], in test [9], in [11], in test [12] and in test [13] was “inactive” in each case. Also, the Potency entry in [14], in test [16], in test [17], in [19] and in test [20] was “inactive” throughout.
